NS1 inh: qHTS Assay for Inhibitors of Influenza NS1 Protein Function; Potency, µM (series often up to 46.1 µM), for inactives: at the highest dose activity, positive = more growth; hit rate 0.4% among 270,000; AID 2326, 2010; calls by dose curve; note: potency is the fitted concentration of half-maximal effect; actives are rising curves; nearly all actives have a fitted effect of over 50% in size
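Recovery from NS1-induced slow growth read by OD600 in budding yeast switched to galactose assay medium (pH 6.0, -URA) at 1:100 dilution. Compound 23 nl per well; the matching strain lacking NS1 serves as control.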
Shiga toxin inh: A qHTS for Small Molecule Inhibitors of Shiga Toxin | AID 2315, 2010 | inhibition, % at 38.7 µM | hit rate 9.2% among 290,000 | Vero cells, Shiga toxin protein synthesis inhibition reporter; in the data active = inhibition mostly above about 28%, no sharp cut-off; inactive = mostly below about 43%; note: 0% is about no effect
CHX counter: Cycloheximide Counterscreen for Small Molecule Inhibitors of Shiga Toxin; cell reporter, cycloheximide protein synthesis inhibition counterscreen; max response, %; hit rate 12% among 300,000; AID 2314, 2010; in the data active = max response mostly above about 13%, no sharp cut-off; inactive = mostly below about 14%; note: read at 38.3 µM for the half of the compounds with a filed dose; 0% is about no effect
FBPA Giardia inh: qHTS Assay for Inhibitors of Fructose-1,6-bisphosphate Aldolase from Giardia Lamblia; A8B2U2; purified Giardia FBPA; Potency, µM (doses to about 59.6 µM), for inactives: at the highest dose activity, negative = inhibition, hits mostly inhibitors; hit rate 0.71% among 290,000; AID 2451, 2010; note: potency is the fitted concentration of half-maximal effect; % is set by controls: 0 for no effect and ±100 for the full control effect; nearly all actives have a fitted effect of over 55% in size
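40 nM FBPA preincubated 10 min at RT with compound (up to 57.5 uM final), then substrate plus GAPDH/TPI/NAD/arsenate coupling and diaphorase/resazurin added. Fluorescence read after 20 min at RT, 525/598 nm.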
LmPK inhibitor: qHTS Assay for Inhibitors of Leishmania Mexicana Pyruvate Kinase (LmPK). Q27686. Potency, µM (highest dose often 57.5 µM), for inactives: top-dose activity change, negative = inhibition, actives largely listed as inhibitors. purified LmPK, Kinase-Glo ATP luminescence, 1 h. hit rate 0.37% among 290,000; note: potency is the fitted concentration of half-maximal effect; % is set by controls: 0 for no effect and ±100 for the full control effect
Target sequence (Q27686 whole entry, looked up): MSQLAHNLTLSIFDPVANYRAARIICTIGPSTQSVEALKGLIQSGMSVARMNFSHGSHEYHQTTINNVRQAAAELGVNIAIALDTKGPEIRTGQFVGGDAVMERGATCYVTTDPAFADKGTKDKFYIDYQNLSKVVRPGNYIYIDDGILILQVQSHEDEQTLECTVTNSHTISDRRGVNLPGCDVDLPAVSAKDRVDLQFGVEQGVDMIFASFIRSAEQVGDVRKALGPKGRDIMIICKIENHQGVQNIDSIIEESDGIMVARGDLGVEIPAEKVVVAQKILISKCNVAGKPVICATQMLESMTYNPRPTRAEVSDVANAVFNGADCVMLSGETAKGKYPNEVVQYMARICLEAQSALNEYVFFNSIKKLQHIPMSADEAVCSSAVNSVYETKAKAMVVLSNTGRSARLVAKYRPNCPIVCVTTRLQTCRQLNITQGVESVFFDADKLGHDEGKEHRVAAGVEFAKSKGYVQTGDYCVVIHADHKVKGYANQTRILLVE
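0.1 nM LmPK, 0.5 mM PEP, 0.1 mM ADP; 50 mM imidazole pH 7.2, 7 mM MgCl2, 50 mM KCl; 1 h RT. Kinase-Glo luminescence readout, normalized to no-enzyme (full inhibition) and uninhibited wells.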
* = called active by the depositor; ? = inconclusive; nt = no result given; [ ] = remark or other dose. Sampled rows, rich in hits. Any-hit rate of the full collection: about 14%. Unless noted, calls come from the whole dose curve; as a rule, active = well fitted curve in the direction sought with a large enough effect; inconclusive = small, poorly fitted or top-dose-only effect, or another doubt; inactive = no such curve, though single readings can be large; an effect the other way counts as inactive or inconclusive.

SMILES	NS1 inh	Shiga toxin inh	CHX counter	FBPA Giardia inh	LmPK inhibitor
CN[C@]1(C)[C@H]2CC[C@@H](C2)C1(C)C	nt	nt	nt	-4%[21.7 µM]	nt
CNC(=O)c1cc(S(=O)(=O)N2CC(C)OC(C)C2)ccc1N1CCOCC1 (centres undefined)	19%	-14	-4	8%	0%
COc1cc(/C=C2/C(=N)N3C(SC)=NSC3=NC2=O)ccc1OC(=O)c1ccco1	0%	84	29*	12%	0%
O=C(/C=C/c1ccco1)N1CCN(S(=O)(=O)/C=C/c2ccccc2)CC1	?	49	30*	-3%	-4%
CCCn1cc(CN2CCC(Oc3ccc(C(=O)N4CCCC4)cc3)CC2)c(C)n1	-14%	-3	2	nt	-3%
COc1ccccc1NC(=O)CSc1ccc2nnc(CCNC(=O)c3ccccc3)n2n1	-2%	-13	-1	nt	-2%
COc1ccc2cc3cc(C(=O)NCC4CCCO4)oc3nc2c1 (centres undefined)	-12%	46*	19	-9%	-5%
CN1CCN(c2ccccc2/C=C2/C(=O)Nc3ccccc32)CC1	1%	-2	-3	6%	8%
COc1ccc(C(=O)COC(=O)c2nn(C)cc2Cl)cc1	-9%	69*	15*	7%	-12%
CC(C)C[C@@H](CC(=O)N[C@@H](CCCN)CC(=O)N[C@@H]1CCNC[C@H]1C(=O)N[C@H](CC(=O)N[C@@H](CCC(=O)O)CC(=O)O)Cc1ccccc1)NC(=O)[C@@H]1CCCC[C@H]1N	nt	nt	nt	-28%	nt
CCCn1cnc2c(SCC(=O)O)nc(N)nc21	-3%	nt	nt	nt	nt
N[C@H](CO)C(=O)NCC(=O)O	-1%	nt	nt	nt	nt
Cc1ccc(S(=O)(=O)N[C@@H]2COC(=O)C/C=C\[C@H](C)COC(=O)N[C@@H](C)C(=O)C/C=C\[C@H]2C)cc1	nt	nt	nt	4%[12.9 µM]	nt
Cc1cc(C)n(CC(C)NC(=O)CCc2nnc(CCc3ccccc3)o2)n1 (centres undefined)	0%	3	5	1%	3%
COc1cc(C(=O)O[C@H]2C/C(C)=C/CC/C(C)=C/[C@@H](O)C2C(C)C)ccc1O (some centres undefined)	nt	-2	11	-1%	nt
CS(=O)(=O)Nc1cccc(-c2nccc(NCc3cccs3)n2)c1	nt	nt	nt	1%	nt
O=C(NCc1ccc(Cl)cc1)C1CCCN(c2cnccn2)C1 (centres undefined)	8%	-6	-3	nt	-1%
CC(C)c1nnc(NC(=O)COc2ccc3c(c2)OCO3)s1	-10%	12	-3	-27%	0%
COc1ccc(N(CC(=O)Nc2ccc(C(C)C)cc2)S(=O)(=O)c2c(C)noc2C)cc1	3%	-5	10	nt	0%
Cc1ccc(NC(=O)CN(CCc2ccccc2)S(C)(=O)=O)cc1	-25%	-2	2	9%	1%
CCc1nnc(NC(=O)COc2ccc3c(c2)OCO3)s1	-7%	3	-1	-4%	7%
C=CCC1(CC=C)CCCN1C(=O)C1CCC(=O)N(CCc2ccc(OC)cc2)C1 (centres undefined)	-37%	78*	53*	9%	-3%
C=CCNC(=O)c1cc2c(=O)n3ccccc3nc2s1	-1%	72*	34*	-4%	-2%
COc1ccc(/C=C2\CCCC(C(=O)C(F)(F)F)=C2O)cc1OC	nt	76	20*	?	-3%
COC(=O)c1ccc2nc(Nc3nc4c(F)cc(F)cc4s3)sc2c1	14%	-15	57*	8%	-1%
SMILES	NS1 inh	Shiga toxin inh	CHX counter	FBPA Giardia inh	LmPK inhibitor
COc1ncc2nc(C)c(=O)n(C[C@H]3CCCO3)c2n1	nt	nt	nt	1%	nt
COc1cccc(-n2nnc3c(=O)n(Cc4cccc(C)c4)cnc32)c1	4%	17	24*	3%	10%
CCn1cc(C(=O)N2CCCC(CO)(Cc3ccccc3C)C2)cn1 (centres undefined)	3%	-5	16	4%	1%
COc1cccc(/C=C(/C#N)c2nc3ccccc3[nH]2)c1OC(C)C(=O)O (centres undefined)	2%	58*	26*	-11%	-2%
C/C(CC(=O)Nc1ccc(C)c(Cl)c1)=N\NC(=O)c1ccccn1	7%	77*	51*	14%	-1%
Cc1c(C(=O)COC(C)(C)C)[nH]c2ccccc12	-53%	25	20*	5%	0%
CC(C)NC(=O)N1CCCN(c2nc3ccc(Cl)cc3s2)CC1	-4%	37	32*	7%	-3%
O=C(O)CNC(=O)c1ccccc1F	-1%	-5	0	9%	0%
COc1ccc(C(CC(=O)NCc2ccco2)c2ccc(F)cc2)cc1 (centres undefined)	-8%	-6	1	-3%	0%
COCCN(C(=O)CSc1nnc(-c2ccc(C)cc2)n1N)c1c(N)n(Cc2ccccc2)c(=O)[nH]c1=O	4%	-8	-1	nt	-3%
